Screening data deposited in PubChem BioAssay by several laboratories.
PHOSPHO1 inh = PubChem AID 1565; inhibition, % at 13.3 µM; 290,000 tested, 1.1% active; recombinant PHOSPHO1, absorbance phosphatase assay; Phosphoethanolamine/phosphocholine phosphatase (Homo sapiens), Q8TCT1; in the data active = inhibition above about 60%
HDAC3 inh = HDAC3 deacetylase inhibitors, primary screen, biochemical, fluorescence, cell-free homogeneous; Histone deacetylase 3 (Homo sapiens), O15379; recombinant HDAC3, fluorogenic peptide/trypsin coupled; inhibition, % at 8.3 µM; 320,000 tested, 0.15% active; in the data active = inhibition above about 26%, passing the limit was not always enough; inconclusive = no clear call, values can overlap the other calls
PfM18AAP inh = PfM18AAP inhibitors, malaria aminopeptidase, primary screen, biochemical, QFRET, recombinant enzyme; AID 1822, 2009; 290,000 tested, 1.2% active; M18 aspartyl aminopeptidase (Plasmodium falciparum 3D7); H-Glu-NHMec fluorogenic cleavage; inhibition, % at 7.35 µM;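 active = inhibition above the campaign mean inhibition over all tested compounds plus 3 SD, cut at about 28% in these data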;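 note: 0% = plate median of test compound wells and 100% = 2 mM ZnCl2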
G6PDH CS = L. mesenteroides G6PDH inhibitors, counter-screen for G6PDH-coupled screening assays, biochemical, Leuconostoc mesenteroides enzyme; glucose-6-phosphate dehydrogenase [Leuconostoc mesenteroides]; 200,000 tested, 0.12% active; Purified L. mesenteroides G6PDH, diaphorase/resazurin coupled fluorescence, 45 min; inhibition, % at 5 µM; in the data active = inhibition above about 50%
UBC9 SUMO inh = inhibitors of in vitro SUMOylation cascade, primary screen, biochemical, HTRF, uHTS. 290,000 tested, 0.36% active. inhibition, % at 35 µM. SUMO-conjugating enzyme UBC9 (Homo sapiens), P63279. AID 2006, 2009. HTRF SUMOylation assay, SAE1/SAE2 + UBC9; in the data active = inhibition above about 50%, passing the limit was not always enough; inconclusive = no clear call, values can overlap the other calls
p97 ATPase inh = inhibitors of human p97 ATPase, primary screen, biochemical. Transitional endoplasmic reticulum ATPase (Homo sapiens), P55072. recombinant p97 ATPase, Kinase-Glo ATP luminescence, 3 h. inhibition, % at 8 µM. 220,000 tested, 0.42% active. AID 1481, 2009; in the data active = inhibition above about 15%;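 note: 0% = DMSO vehicle and 100% = wells lacking enzyme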
Target sequence (P55072 whole entry, looked up): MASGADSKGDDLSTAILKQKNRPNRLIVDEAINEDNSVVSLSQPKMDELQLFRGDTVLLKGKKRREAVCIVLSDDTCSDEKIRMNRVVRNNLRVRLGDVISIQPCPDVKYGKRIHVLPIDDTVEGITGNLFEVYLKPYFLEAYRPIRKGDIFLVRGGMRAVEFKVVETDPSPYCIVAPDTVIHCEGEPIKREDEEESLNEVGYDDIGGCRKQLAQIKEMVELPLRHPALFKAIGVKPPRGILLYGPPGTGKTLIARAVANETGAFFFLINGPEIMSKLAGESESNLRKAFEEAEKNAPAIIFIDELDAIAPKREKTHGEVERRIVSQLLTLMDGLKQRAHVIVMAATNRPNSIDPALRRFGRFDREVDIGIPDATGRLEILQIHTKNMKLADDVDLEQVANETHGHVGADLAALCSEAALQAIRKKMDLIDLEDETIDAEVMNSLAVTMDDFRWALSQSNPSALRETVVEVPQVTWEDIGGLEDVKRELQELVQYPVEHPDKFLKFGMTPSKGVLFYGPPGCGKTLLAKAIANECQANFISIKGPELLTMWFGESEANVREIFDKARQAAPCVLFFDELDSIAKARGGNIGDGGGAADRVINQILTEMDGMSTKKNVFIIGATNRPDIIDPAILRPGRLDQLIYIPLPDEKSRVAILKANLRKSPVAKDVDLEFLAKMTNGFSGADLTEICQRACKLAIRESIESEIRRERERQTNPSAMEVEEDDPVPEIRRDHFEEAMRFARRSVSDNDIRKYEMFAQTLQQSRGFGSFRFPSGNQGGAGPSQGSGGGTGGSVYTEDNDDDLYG
The depositor's hits bear a star; ? = inconclusive; . = no result given. Compounds with a hit are over-represented: about 2.5% of the library has one in this group of screens.

SMILES	PHOSPHO1 inh	HDAC3 inh	PfM18AAP inh	G6PDH CS	UBC9 SUMO inh	p97 ATPase inh
Fc1ccc(/C=N/Nc2nn[nH]n2)cc1	-21	3	21	0	13	2
Cc1ccc(-n2c(O)c(C=Nc3ccccc3-c3n[nH]c(=S)[nH]c3=O)c3ccccc3c2=O)cc1C	18	.	7	3	53*	0
CCOC(=O)C1CCN(S(=O)(=O)Cc2ccccc2)CC1	13	-4	3	51*	21	-1
CCCOC(=O)Nc1ccc(S(=O)(=O)Nc2ncccn2)cc1	25	-5	-2	.	-1	4
O=C(CCN1CCN(c2ccccc2)CC1)N/N=C/c1ccc(O)c(O)c1O	-5	.	23	33	76*	10
CCOC(=O)N=Nc1c2ccccc2c2nc3no[nH]c3nc12	-91	.	5	55*	15	2
Cc1cccc(C=Nc2ccc3c(c2)oc2ccccc23)c1O	-1	-13	-7	18	22	0
O=c1[nH]c(CSc2nnc(COc3ccccc3)n2-c2ccccc2)nc2ccccc12	61*	2	10	-7	-3	2
CC1(C)CC(=O)C/C(=N/Nc2nc3ccccc3s2)C1	-14	6	9	0	-9	-2
O=C(O)/C=C/C(=O)Nc1ccc(OC(F)(F)F)cc1Br	38	1	-13	.	10	11
CC(C)n1c(-c2ccc(C(C)(C)C)cc2)n[nH]c1=S	99*	2	0	0	-4	-4
CCc1ccc(C(=O)COC(=O)c2ccccc2OC)cc1	14	-2	-7	.	-12	.
CCOC(=O)c1c(C)oc2c1c(C(c1cccnc1)N1CCOCC1)c(O)c1ccccc12 (centres undefined)	79*	13	-6	46	16	0
COc1ccc(N2CC(C(=O)NCCCN3CCOCC3)CC2=O)cc1 (centres undefined)	60*	4	-22	8	14	-2
O=C(NNC(=S)Nc1ccc(F)cc1)c1ccccc1OC(F)F	88*	0	3	20	-34	2
CC(=O)Nc1cccc(-c2cnc(N)c(C(=O)c3cccnc3)n2)c1	.	5	.	.	.	.
COC(=O)Nc1ccc([N+](=O)[O-])cc1OC	1	.	3	-9	-4	4
Cn1cccc1Cc1nnc(SCC(=O)Nc2ccc(F)cc2)n1CCc1ccccc1	-6	2	-4	-34	9	2
Cc1ccc(C(=O)CSc2nnc(-c3cccs3)n2C)o1	44	4	-6	1	21	-1
Cc1cccc(-n2c(-c3csc(C)c3)n[nH]c2=S)c1	99*	21	12	7	-3	-6
O=C(Cc1c(F)cccc1Cl)NCCCn1ccnc1	34	0	28*	-3	-12	1
C[C@H]1CN([C@@H](C)CO)C(=O)c2cccc(NC(=O)Nc3ccc(C(F)(F)F)cc3)c2O[C@@H]1CN(C)S(=O)(=O)c1ccc(Cl)cc1	.	34*	.	.	.	.
COc1ccc(N2CCC(CNC(=S)Nc3cccc(C)c3)C2)cc1 (centres undefined)	-10	-3	17	-19	-12	2
COC1CCN(C(=O)C2CCC(=O)N(CCc3cccc(F)c3)C2)CC1 (centres undefined)	9	7	-4	.	2	.
COc1ccc(Cl)cc1C(=O)Nc1cccc(-c2ccc3nncn3n2)c1	56	5	-10	11	51*	5
SMILES	PHOSPHO1 inh	HDAC3 inh	PfM18AAP inh	G6PDH CS	UBC9 SUMO inh	p97 ATPase inh
O=C1CSC(=S)N1c1cccc(Br)c1	.	4	30*	.	8	.
S=c1[nH]nc(Nc2ccc(Cl)cc2)s1	86*	1	10	.	13	11
O=C(N/N=C/c1ccc([N+](=O)[O-])o1)c1cc(-c2ccc(-c3ccccc3)cc2)nc2ccccc12	43	-1	23	7	62*	7
Cc1ccc(/C=N/Nc2cccc3cccnc23)c(O)c1	98*	3	4	6	-34	2
CC(=O)c1ccc(N2CCN(c3ncccn3)CC2)cc1	7	-7	1	.	-2	.
FC(F)(F)c1nc(SCc2ccccc2)n[nH]1	.	9	.	.	.	.
CN(Cc1ccccc1)C(=O)Nc1ccc(Cl)cc1	.	-3	.	.	.	.
O=C(N/N=C/c1coc2ccccc2c1=O)c1cc(Br)c(O)c(Br)c1	31	46*	20	.	2	.
CCC(C)c1c(O)nc(SCC(=O)c2ccccc2)[nH]c1=O (centres undefined)	-5	33*	3	8	18	8
COc1ccc(NC(=O)CSc2ncc(-c3ccc(F)cc3)n2Cc2ccco2)cc1	8	7	-9	2	0	-2
Cc1cc(C(=O)NNC(=S)NC(=O)/C=C/c2ccccc2Cl)n[nH]1	94*	5	5	-8	-138	3
O=C(CSc1nc2ccccc2o1)N/N=C/c1ccccc1	-4	?	15	-2	-2	3
CCN(CC)c1ccc(/C=N/NC(=O)CNC(=O)C2COc3ccccc3O2)c(O)c1 (centres undefined)	9	-5	20	.	51*	.
CCSc1nc2cc(S(=O)(=O)N3CCOCC3)ccc2o1	.	-4	.	.	.	.
COC(=O)c1ccc(CSc2nc3ccccc3c(=O)n2-c2ccc(OC)c(OC)c2)o1	24	-1	-7	8	-7	0
COc1ccc(N2CCN(c3ccnc4cc(Cl)ccc34)CC2)cc1	7	3	-5	.	16	.
CC(C)CCCCCCNC(=S)Nc1ccc(S(=O)(=O)N2CCOCC2)cc1	-1	29*	-6	8	-46	3
COc1ccc(NC(=O)C(C)Sc2ccccc2)cc1 (centres undefined)	62*	-6	-3	9	11	-1
COc1ccc(N2C(=O)CC(Nc3ccc(N4CCOCC4)cc3)C2=O)c(OC)c1 (centres undefined)	41	-6	28*	-4	-1	3
CCC(O)CNC(=O)CCc1nnc(C2(c3ccc(Cl)cc3)CCC2)o1 (centres undefined)	60*	-8	0	6	8	1
O=C(Oc1c(Br)cc(C(=S)N2CCOCC2)cc1Br)c1ccc(Cl)cc1	96*	2	3	5	2	1
CCOc1ccc(CN(C(=O)c2cc(=O)c3cc(C)cc(C)c3o2)C2CCS(=O)(=O)C2)cc1 (centres undefined)	18	-6	-6	.	.	.
